{
  "source": "PubChem BioAssay (EPA / NIEHS)",
  "note": "Active and inactive are the calls of the source. Rule for the calls: active = hit-call score of the fitted dose curve at least 0.9, where 1 is the maximum; inactive = score below 0.9.",
  "data": [
    {"target": "Transcriptional activator Myb (Homo sapiens) (UniProt P10242)", "sequence (P10242 whole entry, looked up)": "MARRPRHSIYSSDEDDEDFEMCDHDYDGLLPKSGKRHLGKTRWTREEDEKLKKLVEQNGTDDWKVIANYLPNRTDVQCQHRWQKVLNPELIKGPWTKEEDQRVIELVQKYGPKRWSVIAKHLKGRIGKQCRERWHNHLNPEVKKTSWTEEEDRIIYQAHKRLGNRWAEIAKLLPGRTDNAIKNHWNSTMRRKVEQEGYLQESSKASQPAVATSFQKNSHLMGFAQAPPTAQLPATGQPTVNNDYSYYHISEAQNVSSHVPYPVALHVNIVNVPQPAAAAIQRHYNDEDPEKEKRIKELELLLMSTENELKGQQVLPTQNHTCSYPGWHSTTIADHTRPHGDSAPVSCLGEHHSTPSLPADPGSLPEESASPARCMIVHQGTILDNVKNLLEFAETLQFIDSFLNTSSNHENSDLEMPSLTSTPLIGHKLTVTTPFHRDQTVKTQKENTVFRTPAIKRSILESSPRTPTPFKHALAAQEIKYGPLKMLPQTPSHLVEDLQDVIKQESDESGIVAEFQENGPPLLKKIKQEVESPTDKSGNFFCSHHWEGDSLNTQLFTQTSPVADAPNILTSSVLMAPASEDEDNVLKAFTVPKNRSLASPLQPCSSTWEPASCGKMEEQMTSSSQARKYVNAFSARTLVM", "test": "ATG_Myb_CIS: Attagene CIS-FACTORIAL HepG2 Assay for human Myeloblastosis (Myb) Proto-Oncogene Transcription Factor (AID 2282986)", "conditions": "HepG2 Attagene CIS-FACTORIAL Myb reporter transcription; actives raise or lower the signal", "protocol": "ATG_CIS is a cell-based, multiplexed-readout assay that uses HepG2, a human liver cell line, with measurements taken at 24 hours after chemical dosing in a 24-well plate.ATG_Myb_CIS is one of 52 assay component(s) measured or calculated from the ATG_CIS assay. It is designed to make measurements of mRNA induction, a form of inducible reporter, as detected with fluorescence intensity signals by Reverse transcription polymerase chain reaction (RT-PCR) and Capillary electrophoresis technology.Data from the assay component ATG_Myb_CIS was analyzed into 1 assay endpoint. This assay endpoint, ATG_Myb_CIS, was analyzed with bidirectional fitting relative to DMSO as the negative control and baseline of activity. Using a type of inducible reporter, measures of mRNA for gain or loss-of-signal activity can be used to understand the reporter gene at the transcription factor-level as they relate to the gene MYB. Furthermore, this assay endpoint can be referred to as a primary readout, because this assay has produced multiple assay endpoints where this one serves a reporter gene function. To generalize the intended target to other relatable targets, this assay endpoint is annotated to the dna binding intended target family, where the subfamily is MYB proteins.\nHuman liver HepG2 cells are transiently transfected with multiple reporter transcription units (MRTUs) in 6-well plates using FuGene 6 reagent (Roche; 3 ml FuGene/1 mg DNA). The MRTU constructs are regulated by a cis-regulating element (promoter). […] A major difference between the CIS and TRANS system is that in CIS activities of endogenous TFs are measured, whereas the TRANS assay evaluates changes in activities of exogenous, chimeric NR-Gal4 proteins. […] At the end of 24 hour incubation, total RNA was isolated using TriZol reagent (Invitrogen). The isolated RNA is then reverse-transcribed using oligo(dT) primer and Mo-MLV reverse transcriptase (Invitrogen) with DNAse I (Ambion) treatment for 30 min. The one-tenth of the produced cDNA was amplified by PCR using Taq DNA polymerase (Invitrogen) and two reporter sequence-specific primers. The PCR products were fluorescently labeled by primer extension with 6-arboxyfluorescein (6-FAM) 5'-labeled reporter sequence-specific primer (2 min at 95 C, 20 s at 68 C and 10 min at 72 C) and these products were digested with 5U of HpaI (New England Biolabs) for 2h at 37 C. The fragments were purified using Qiaquick PCR columns (Qiagen), analyzed on an ABI 3130xL genetic analyzer (Applied Biosystems) with peak positions identified by using a set of X-rhodamine (ROX)-labeled MapMarker1000 molecular weight standards (BioVentures). The raw capillary electrophoresis data was processed using Attagraph software (Attagene).", "values": [
      {"smiles": "CC(=O)OCCC1CCCCC1", "outcome": "inactive"},
      {"smiles": "Cc1ccc(C(C)c2ccc(C)c(C)c2)cc1C", "AC50": "125 µM (active)"},
      {"smiles": "O=C1CCCC1", "outcome": "inactive"},
      {"smiles": "CCCCC(CC)CCC(CC(C)C)OS(=O)(=O)O", "note": "(stereo not given)", "outcome": "inactive"},
      {"smiles": "Cc1ccc(N)c([N+](=O)[O-])c1", "outcome": "inactive"},
      {"smiles": "O=C1CCCC(=O)O1", "outcome": "inactive"},
      {"smiles": "COC(=O)c1ccccc1OC", "outcome": "inactive"},
      {"smiles": "O=C(c1ccc(O)cc1)c1ccc(O)cc1O", "outcome": "inactive"},
      {"smiles": "CNC(=S)N(C)C", "outcome": "inactive"},
      {"smiles": "O=c1cc[nH]c(=S)[nH]1", "outcome": "inactive"},
      {"smiles": "C[Si](C)(CCCN)O[Si](C)(C)CCCN", "outcome": "inactive"},
      {"smiles": "CC(C)c1ccc(C=O)cc1", "outcome": "inactive"},
      {"smiles": "Clc1nc2ccccc2s1", "outcome": "inactive"},
      {"smiles": "CC(C)(c1cc(Br)c(OCCO)c(Br)c1)c1cc(Br)c(OCCO)c(Br)c1", "outcome": "inactive"},
      {"smiles": "CC(C)C1=CC2=CC[C@@H]3[C@](C)(CCC[C@@]3(C)C(=O)O)[C@H]2CC1", "outcome": "inactive"},
      {"smiles": "CN(C)c1ccc(N=Nc2ccccc2C(=O)O)cc1", "AC50": "25.3 µM (active)"},
      {"smiles": "Cc1cc(=O)n(-c2ccccc2)n1C", "outcome": "inactive"},
      {"smiles": "CC1=NC(C)OC1C", "note": "(stereo not given)", "outcome": "inactive"},
      {"smiles": "CCOC(F)(F)C(F)(F)C(F)(F)C(F)(F)F", "outcome": "inactive"},
      {"smiles": "CC(C)(C)C(=O)C=Cc1ccc(Cl)cc1", "outcome": "inactive"},
      {"smiles": "OC1OCCOC1O", "note": "(stereo not given)", "outcome": "inactive"},
      {"smiles": "Nc1ccc(Oc2ccc(N)c(N)c2)cc1", "outcome": "inactive"},
      {"smiles": "CC(=O)Oc1ccc(C)cc1", "outcome": "inactive"},
      {"smiles": "C=CCOCC(O)CCl", "note": "(stereo not given)", "outcome": "inactive"},
      {"smiles": "C=COCCCC", "outcome": "inactive"},
      {"smiles": "CCCCCC/C=C/C=O", "outcome": "inactive"},
      {"smiles": "CC(C)c1ccc2c(c1)CC[C@H]1[C@](C)(CN)CCC[C@]21C", "outcome": "inactive"},
      {"smiles": "CCCCCCCCc1ccc(Nc2ccc(CCCCCCCC)cc2)cc1", "outcome": "inactive"},
      {"smiles": "CC[C@H]1OC(=O)[C@H](C)[C@@H](O[C@H]2C[C@@](C)(OC)[C@@H](O)[C@H](C)O2)[C@H](C)[C@@H](O[C@@H]2O[C@H](C)C[C@H](N(C)C)[C@H]2O)[C@](C)(O)C[C@@H](C)C(=NOCOCCOC)[C@H](C)[C@@H](O)[C@]1(C)O", "outcome": "inactive"},
      {"smiles": "O=C1CCCCCN1SSN1CCCCCC1=O", "outcome": "inactive"},
      {"smiles": "C1=CCCC1", "outcome": "inactive"},
      {"smiles": "CCC(C)OC(=O)c1ccc(O)cc1", "note": "(stereo not given)", "outcome": "inactive"},
      {"smiles": "CC(C)(C)C1CCCCC1=O", "note": "(stereo not given)", "outcome": "inactive"},
      {"smiles": "C/C=C\\C/C=C/CCCCCCCCOC(C)=O", "outcome": "inactive"},
      {"smiles": "CCCCCCC(O)CO", "note": "(stereo not given)", "outcome": "inactive"},
      {"smiles": "CCCCCCCCO[C@@H]1O[C@H](CO)[C@@H](O)[C@H](O)[C@H]1O", "outcome": "inactive"},
      {"smiles": "Cc1ccc(C2OC[C@@H]3OC(c4ccc(C)cc4)O[C@H]([C@H](O)CO)[C@@H]3O2)cc1", "note": "(stereo not given in full)", "outcome": "inactive"},
      {"smiles": "CCCNC(=O)NS(=O)(=O)c1ccc(Cl)cc1", "outcome": "inactive"},
      {"smiles": "COC=O", "outcome": "inactive"},
      {"smiles": "CC(C)COC(=O)C=Cc1ccccc1", "outcome": "inactive"}
    ]}
  ]
}
